What all share (assay): protein-binding microarray (PBM); PBM: ~300 nM protein, 6 mM HEPES pH 7.8, 80 mM KCl, 0.5 mM EDTA, 0.5 mM EGTA, 6% glycerol, 35 ng/ul poly-dIdC, 1% milk, 1 h, room temperature; Ap Aiptasia and Nv Nematostella (sea anemones) / Co Capsaspora / Aq Amphimedon (sponge) / Dm Drosophila / Hu human; RHD is the Rel homology domain; high values mean tight binding
Common to all, as to details: dsDNA, one strand shown

The target of experiment [1] is T1, GST-Ap-NF-kB RHD (Exaiptasia pallida (Aiptasia), UniProt A0A913YAJ5 2-422).
T1 sequence: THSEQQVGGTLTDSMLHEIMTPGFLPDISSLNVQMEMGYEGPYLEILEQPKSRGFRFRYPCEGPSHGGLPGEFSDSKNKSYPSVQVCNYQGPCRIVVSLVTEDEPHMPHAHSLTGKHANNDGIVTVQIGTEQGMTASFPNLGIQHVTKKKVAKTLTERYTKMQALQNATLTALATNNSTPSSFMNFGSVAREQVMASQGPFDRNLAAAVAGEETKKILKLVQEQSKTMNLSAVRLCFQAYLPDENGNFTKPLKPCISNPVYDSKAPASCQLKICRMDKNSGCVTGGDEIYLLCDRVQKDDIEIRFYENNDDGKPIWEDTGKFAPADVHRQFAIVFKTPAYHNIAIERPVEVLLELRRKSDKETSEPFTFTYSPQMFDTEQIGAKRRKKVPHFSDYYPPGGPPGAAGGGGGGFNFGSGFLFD

Experiment [2] has as its target T2, GST-Nv-NF-kB (Cys allele) (Nematostella vectensis, UniProt E5G601 2-411).
T2 sequence: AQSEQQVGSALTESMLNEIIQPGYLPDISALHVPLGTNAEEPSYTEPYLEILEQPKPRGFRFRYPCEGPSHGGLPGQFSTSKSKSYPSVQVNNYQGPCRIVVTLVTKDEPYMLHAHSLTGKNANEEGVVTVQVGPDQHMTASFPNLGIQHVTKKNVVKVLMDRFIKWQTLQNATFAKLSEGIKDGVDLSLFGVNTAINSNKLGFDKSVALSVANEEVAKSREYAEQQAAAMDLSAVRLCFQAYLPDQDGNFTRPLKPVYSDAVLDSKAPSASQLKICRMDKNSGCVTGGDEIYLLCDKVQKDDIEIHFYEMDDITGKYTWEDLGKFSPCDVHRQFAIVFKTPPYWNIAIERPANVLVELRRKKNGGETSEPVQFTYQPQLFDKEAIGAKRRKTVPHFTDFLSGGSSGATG

Experiment [3] concerns the target T3, GST-Nv-NF-kB (Ser allele) (Nematostella vectensis, UniProt A7UNT2 2-411).
T3 sequence: T2 sequence with Q21R, C66S, S207N, E215Q, V217A, E225K, A268E, D399E

Experiment [4] deals with T4, GST-Co-NF-kB (Capsaspora owczarzaki, UniProt F1ARL5 200-546).
T4 sequence: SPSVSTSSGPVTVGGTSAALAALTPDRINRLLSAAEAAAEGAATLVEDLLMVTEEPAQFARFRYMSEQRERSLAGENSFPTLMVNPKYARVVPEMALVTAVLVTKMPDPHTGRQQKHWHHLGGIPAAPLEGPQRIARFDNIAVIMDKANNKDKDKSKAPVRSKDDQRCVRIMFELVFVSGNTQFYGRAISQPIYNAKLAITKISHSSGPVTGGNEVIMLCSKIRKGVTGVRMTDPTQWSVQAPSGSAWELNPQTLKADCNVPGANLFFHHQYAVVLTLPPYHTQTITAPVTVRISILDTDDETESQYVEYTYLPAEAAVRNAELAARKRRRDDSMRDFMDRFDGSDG

Experiment [5] has as its target T5, GST-Dm-Relish (Drosophila melanogaster, UniProt Q94527 99-473).
T5 sequence: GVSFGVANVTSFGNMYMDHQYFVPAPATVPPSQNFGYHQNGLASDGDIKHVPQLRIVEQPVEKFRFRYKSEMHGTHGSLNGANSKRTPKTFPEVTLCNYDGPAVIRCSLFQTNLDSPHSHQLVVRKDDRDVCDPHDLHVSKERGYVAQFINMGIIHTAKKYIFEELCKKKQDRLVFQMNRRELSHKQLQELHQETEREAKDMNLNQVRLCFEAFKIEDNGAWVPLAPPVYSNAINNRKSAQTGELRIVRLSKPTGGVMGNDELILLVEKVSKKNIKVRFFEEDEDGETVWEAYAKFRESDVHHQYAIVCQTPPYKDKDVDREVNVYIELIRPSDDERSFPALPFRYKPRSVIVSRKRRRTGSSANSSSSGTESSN

Experiment [6] concerns the target T6, GST-Aq-NF-kB (Amphimedon queenslandica, UniProt A9Y5G7 2-389).
T6 sequence: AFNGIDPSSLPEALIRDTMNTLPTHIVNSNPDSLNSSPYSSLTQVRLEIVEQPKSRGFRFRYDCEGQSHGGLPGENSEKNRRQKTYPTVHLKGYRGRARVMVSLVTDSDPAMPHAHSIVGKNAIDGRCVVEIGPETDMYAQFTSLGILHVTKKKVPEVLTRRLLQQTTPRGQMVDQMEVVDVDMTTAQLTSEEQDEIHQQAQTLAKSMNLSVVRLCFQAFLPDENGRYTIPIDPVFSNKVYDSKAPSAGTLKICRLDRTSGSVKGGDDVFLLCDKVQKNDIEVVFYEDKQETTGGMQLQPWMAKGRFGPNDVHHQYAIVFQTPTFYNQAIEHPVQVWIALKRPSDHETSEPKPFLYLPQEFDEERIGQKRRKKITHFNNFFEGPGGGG

For experiment [7], the target named is GST-Hu-p50 (Homo sapiens, UniProt P19838 7-356).

Substitutions are numbered along the chain they refer to.

GST-Hu-p50, sequence (P19838 7-356): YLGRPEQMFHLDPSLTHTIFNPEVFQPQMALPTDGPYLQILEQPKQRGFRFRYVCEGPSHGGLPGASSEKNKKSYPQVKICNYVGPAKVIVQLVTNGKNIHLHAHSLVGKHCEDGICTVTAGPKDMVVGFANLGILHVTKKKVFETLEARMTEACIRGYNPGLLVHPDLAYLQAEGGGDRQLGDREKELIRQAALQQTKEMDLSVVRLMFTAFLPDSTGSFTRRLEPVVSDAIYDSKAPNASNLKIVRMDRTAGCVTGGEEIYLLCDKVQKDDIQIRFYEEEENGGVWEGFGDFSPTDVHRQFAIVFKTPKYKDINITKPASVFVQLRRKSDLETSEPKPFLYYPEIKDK

As to “CCGATTAACATCAATCCCCACATTGATGTTAATCGGGTCTTGATTCGCTTGACGCTGCTG”, the binding signal in experiment [1] turned out to be 3.58 z-score; in experiment [2], 4.03 z-score; in experiment [3] it was 3.93 z-score; in experiment [4] it was 2.61 z-score; in experiment [5] it was 2.63 z-score; in experiment [6], 2.58 z-score. The sequence also yielded a binding signal in experiment [7] of 3.86 z-score.

As to “CCGATTAACATCAAAAACCCCCTTGATGTTAATCGGGTCTTGATTCGCTTGACGCTGCTG”, the binding signal is 10.4 z-score in experiment [1]; 10.3 z-score in experiment [2]; 10.9 z-score in experiment [3]; 2.93 z-score in experiment [4]; 10.9 z-score in experiment [5]; 9.31 z-score in experiment [6]. In addition, in experiment [7], the binding signal is 8.33 z-score.

Consider “CCGATTAACATCAAATTTCCCGATGATGTTAATCGGGTCTTGATTCGCTTGACGCTGCTG”, for which the binding signal was determined as 3.04 z-score in experiment [1]; 4.4 z-score in experiment [2]; 3.94 z-score in experiment [3]; 4.24 z-score in experiment [4]; 2.2 z-score in experiment [5]; 4.21 z-score in experiment [6]. The sequence further came in with a binding signal in experiment [7] of 3.9 z-score.

Turning to “CCGATTAACATCAGATCTCCCCCTGATGTTAATCGGGTCTTGATTCGCTTGACGCTGCTG”, the binding signal in experiment [1] was 6.98 z-score; in experiment [2] it was 5.31 z-score; in experiment [3], 6.01 z-score; in experiment [4] it was 8.07 z-score; in experiment [5], 2.64 z-score; in experiment [6], 4.88 z-score. Besides, in experiment [7], the binding signal is 5.76 z-score.

“CCGATTAACATCACTCATCCCCGTGATGTTAATCGGGTCTTGATTCGCTTGACGCTGCTG”: the binding signal in experiment [1] is 1.85 z-score; in experiment [2], 3.17 z-score; in experiment [3], 3.8 z-score; in experiment [4], 2.78 z-score; in experiment [5], 2.33 z-score; in experiment [6], 2.51 z-score. The sequence further registered a binding signal in experiment [7] of 2.23 z-score.

For the sequence “CCGATTAACATCAAATTTTCCCCTGATGTTAATCGGGTCTTGATTCGCTTGACGCTGCTG”, the binding signal worked out at 7.95 z-score in experiment [1]; 9.83 z-score in experiment [2]; 12.2 z-score in experiment [3]; 11.6 z-score in experiment [4]; 5.18 z-score in experiment [5]; 7.36 z-score in experiment [6]. The sequence further returned a binding signal in experiment [7] of 6.86 z-score.

For “CCGATTAACATCAGGGGGTTTCATGATGTTAATCGGGTCTTGATTCGCTTGACGCTGCTG”, the binding signal in experiment [1] was 8.25 z-score; in experiment [2] it was 7.15 z-score; in experiment [3], 7.35 z-score; in experiment [4], 2.56 z-score; in experiment [5] it was 8.76 z-score; in experiment [6], 6.59 z-score. The sequence further returned a binding signal in experiment [7] of 6.6 z-score.

As to “CCGATTAACATCAACTTTTCCCCTGATGTTAATCGGGTCTTGATTCGCTTGACGCTGCTG”, the binding signal stood at 6.24 z-score in experiment [1]; 7.19 z-score in experiment [2]; 10 z-score in experiment [3]; 9 z-score in experiment [4]; 2.99 z-score in experiment [5]; 5.09 z-score in experiment [6]. Further, the binding signal in experiment [7] was determined as 5.48 z-score.

With “CCGATTAACATCAAAAGTCCCCATGATGTTAATCGGGTCTTGATTCGCTTGACGCTGCTG”, the binding signal in experiment [1] was 7.92 z-score; in experiment [2], 7.91 z-score; in experiment [3] it was 7.59 z-score; in experiment [4] it was 3.45 z-score; in experiment [5], 8.38 z-score; in experiment [6], 7.23 z-score. In experiment [7], this sequence registered a binding signal of 6.84 z-score.

On to “CCGATTAACATCAGAAATTTCCCTGATGTTAATCGGGTCTTGATTCGCTTGACGCTGCTG”, for which the binding signal was found to be 5.84 z-score in experiment [1]; 8.58 z-score in experiment [2]; 8.13 z-score in experiment [3]; 5.21 z-score in experiment [4]; 4.81 z-score in experiment [5]; 7.73 z-score in experiment [6]. The binding signal in experiment [7] turned out to be 5.92 z-score.

Regarding “CCGATTAACATCAAAGATTCCCCTGATGTTAATCGGGTCTTGATTCGCTTGACGCTGCTG”, the binding signal in experiment [1] worked out at 8.13 z-score; in experiment [2], 10.5 z-score; in experiment [3] it was 11.7 z-score; in experiment [4], 8.45 z-score; in experiment [5], 7.42 z-score; in experiment [6], 7.27 z-score. The sequence further came in with a binding signal in experiment [7] of 6.66 z-score.

For “CCGATTAACATCACAATCCCCCCTGATGTTAATCGGGTCTTGATTCGCTTGACGCTGCTG”, the binding signal stood at 8.13 z-score in experiment [1]; 5.61 z-score in experiment [2]; 6.37 z-score in experiment [3]; 5.89 z-score in experiment [4]; 5.35 z-score in experiment [5]; 5.25 z-score in experiment [6]. For the same sequence, the binding signal in experiment [7] was 6.19 z-score.

Values taken from PMC5700166.
